Hits are enriched below; roughly 2.4% of the tested compounds scored in any of these assays.
WRN helicase inh: inhibitors of human WRN helicase. Q14191. WRN helicase unwinding, fluorescent forked duplex, kinetic. Potency, µM (doses to about 114 µM), hits mostly inhibitors. hit rate 0.46% among 360,000; also: nearly all actives have a fitted effect of over 55% in size
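Kinetic fluorescence helicase assay: unwinding of a quenched forked DNA duplex (100 nM final) with 2 mM ATP final raises red fluorescence (525/598 nm). Compounds sat 15 min at room temperature with 20 nM WRN beforehand.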
FEN1 inhibitor: human FEN1 inhibition; P39748; Recombinant FEN1 flap cleavage, fluorescence, 15 min; Potency, µM (top dose mostly 114 µM), actives largely listed as inhibitors; hit rate 0.35% among 390,000; also: nearly all actives have a fitted effect of over 65% in size
Target sequence (P39748 whole entry, looked up): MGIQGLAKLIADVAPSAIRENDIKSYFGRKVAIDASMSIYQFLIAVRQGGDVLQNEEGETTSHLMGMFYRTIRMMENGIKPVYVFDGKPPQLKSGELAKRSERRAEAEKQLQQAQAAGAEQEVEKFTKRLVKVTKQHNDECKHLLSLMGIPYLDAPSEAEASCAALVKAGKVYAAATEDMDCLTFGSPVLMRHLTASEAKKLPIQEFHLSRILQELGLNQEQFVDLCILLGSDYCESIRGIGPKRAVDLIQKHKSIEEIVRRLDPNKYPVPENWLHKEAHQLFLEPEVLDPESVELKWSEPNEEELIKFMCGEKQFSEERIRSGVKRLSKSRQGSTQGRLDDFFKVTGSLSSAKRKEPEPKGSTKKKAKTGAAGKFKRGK
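With each library titrated from low to high concentration, compounds met 10 nM FEN1 for 15 min at room temperature before 50 nM substrate was added; readings at 0 and 15 min fed four-parameter Hill curve fits.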
Pol iota inh: DNA polymerase iota (human) inhibition. Q9UNA4. Pol iota fluorescent replication assay, 10 min. Potency, µM (titrated, usually from 115 µM), usual class: inhibitors. hit rate 1% among 390,000
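Pol iota at 10 nM preincubated 15 min with compounds at room temperature; reaction started with fluorescent substrate, 50 nM final. Fluorescence read kinetically at 0 and 10 min; buffer-only wells as negative control.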
Pol beta inh: blocks human DNA polymerase beta activity. hit rate 1.3% among 340,000. Potency, µM (series often up to 114 µM), usual class: inhibitors. P06746. Pol beta primer extension/strand displacement, fluorescence kinetic
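Human Pol beta at 10 nM; strand-displacement substrate 50 nM final. Compound exposure 15 min at room temperature before start, reaction 10 min at room temperature.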
POLK inh: blocks human DNA polymerase kappa activity; purified Pol kappa, fluorescent DNA synthesis assay, 10 min; Potency, µM (top dose mostly 107 µM), usual class: inhibitors; hit rate 0.53% among 400,000; AID 588579
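Inhibition of 10 nM Pol kappa is measured by a fluorescent read-out at 0 and 10 min following addition of 50 nM substrate (final), with a 15-min room-temperature compound preincubation.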
POLH inh: inhibitors of human DNA polymerase eta; recombinant Pol eta, fluorescent DNA replication assay; hit rate 1.2% among 390,000; Potency, µM (top dose mostly 114 µM), actives largely listed as inhibitors; Q9Y253
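Fluorescent replication assay: 50 nM final substrate added after a 15 min room-temperature compound preincubation with 10 nM enzyme. Signal taken at 0 min and again at 10 min.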
Each line names hits and unclear results; the compound was inactive in the other large screens. Calls follow the shape of the dose curve; as a rule, active = well fitted curve in the direction sought with a large enough effect; inconclusive = small, poorly fitted or top-dose-only effect, or another doubt; inactive = no such curve, though single readings can be large; an effect the other way counts as inactive or inconclusive.

NC(CC(=O)Nc1ccc(Oc2cc(F)c(F)cc2Br)cc1)C(=O)O (stereo unspecified)	none (no result: WRN helicase inh, FEN1 inhibitor, Pol iota inh, Pol beta inh, POLH inh)
Cn1c(=O)oc2cc(S(=O)(=O)NC(Cc3ccccc3)C(=O)NCc3ccccc3Cl)ccc21 (stereo unspecified)	none (no result: WRN helicase inh)
C=CCSC1=N/C(=C\c2cc(OCC)c(OC(C)=O)c([N+](=O)[O-])c2)C(=O)S1	FEN1 inhibitor 56µM, Pol iota inh 20µM, Pol beta inh 20µM, POLK inh 32µM, POLH inh inconclusive
CN(C)c1ccc(/C=C/c2cc3ccccc3cn2)cc1	FEN1 inhibitor inconclusive, POLK inh inconclusive (no result: WRN helicase inh, Pol beta inh, POLH inh)
Cc1cc(C)c(C)c(S(=O)(=O)ON2C(=O)c3ccccc3C2=O)c1C	WRN helicase inh inconclusive
Cc1ccnc(NC(=O)CCS(=O)(=O)c2ccccc2)c1	Pol beta inh 22µM
COc1ccc2oc(=Nc3ccc(C(=O)O)cc3)c(C(=O)NCc3ccco3)cc2c1	none
CCn1c(N)nc2c1c(=O)n(C)c(=O)n2C	none
Cc1cc(C)c2c(=O)c(C#N)coc2c1	WRN helicase inh 56µM, FEN1 inhibitor inconclusive, Pol iota inh inconclusive, Pol beta inh 45µM, POLK inh inconclusive, POLH inh 50µM
CSc1ccc(/C=C(\C(=O)O)c2ccc(S(=O)(=O)N3CCCCC3)s2)cc1	Pol iota inh inconclusive, Pol beta inh inconclusive, POLH inh inconclusive
COC(=O)c1cc2sc(C)cc2n1Cc1ccc(Br)cc1F	none (no result: WRN helicase inh, POLH inh)
O=C(O)/C(CC(=O)c1ccc(Cl)cc1)=N/Nc1ccc([N+](=O)[O-])cc1[N+](=O)[O-]	Pol iota inh inconclusive, Pol beta inh inconclusive, POLK inh inconclusive, POLH inh 89.1µM
O=C(COc1ccc2ccccc2c1)Nc1ccc(Cc2ccncc2)cc1	Pol iota inh 25µM, Pol beta inh inconclusive, POLH inh inconclusive
Cc1ccc(CSC2=Nc3ccccc3C3=NC(CC(=O)NCc4ccco4)C(=O)N23)cc1 (stereo unspecified)	Pol iota inh inconclusive, Pol beta inh 25.1µM, POLK inh inconclusive, POLH inh inconclusive
O=C(Cc1ccccc1)N/N=C/c1ccc(OC(=O)/C=C\c2ccco2)cc1	Pol iota inh inconclusive, POLK inh inconclusive
O=C(CC1N=C2c3ccccc3N=C(SCc3ccc(F)cc3)N2C1=O)NCc1ccco1 (stereo unspecified)	Pol beta inh 50.1µM
O=C(CCN1CCCC1Cc1ccccc1)c1ccc2c(c1)OCCO2 (stereo unspecified)	WRN helicase inh 56µM, Pol iota inh inconclusive
O=C(CSc1nnc2c3ccccc3c3ccccc3c2n1)Nc1ccccc1F	WRN helicase inh inconclusive, Pol beta inh 11.2µM, POLH inh 31.6µM
Nc1ccc2c(c1)-c1ccccc1S(=O)(=O)N2	FEN1 inhibitor inconclusive, Pol iota inh 14.1µM, POLK inh inconclusive, POLH inh 44.7µM
O=C(O)CCN1C(=O)/C(=C\c2ccc(-c3nc4ccccc4s3)o2)SC1=S	WRN helicase inh inconclusive, Pol beta inh inconclusive, POLH inh 2.5µM
CCN(CC)c1ccc(NC(=O)c2c(C)nn(-c3ccc(F)cc3)c2-n2cccc2)c(C)c1	none (no result: WRN helicase inh)
CCOc1ccc(C=C2SC(=O)N(CCN)C2=O)cc1	none (no result: WRN helicase inh, FEN1 inhibitor, Pol iota inh, Pol beta inh, POLH inh)
O=C1CCCC(O)=C1C(C#Cc1ccccc1)C1=C(O)CCCC1=O	WRN helicase inh inconclusive, Pol beta inh inconclusive
O=C(c1cc2nc(C3CC3)cc(C(F)F)n2n1)N1CCOCC1	WRN helicase inh inconclusive, Pol iota inh inconclusive, Pol beta inh 50µM, POLK inh 79µM, POLH inh 13µM
COc1ccc(OC)c2sc(N3CCN(C(=O)c4ccc5c(c4)CCCC5)CC3)nc12	none (no result: WRN helicase inh)
CCOc1ccc(N2CC(NC(=O)C3CCCCC3)CC2=O)cc1 (stereo unspecified)	none (no result: WRN helicase inh)
CCOc1ccc(/C=C/C(=O)Nc2sc3c(c2C(=O)OC)CCCC3)cc1	none (no result: WRN helicase inh)
NC(=O)CSC1=N/C(=C\c2ccco2)C(=O)N1c1ccc(OC(F)F)cc1	Pol iota inh 35µM, POLK inh inconclusive
O=C1c2c(O)cc(O)cc2O[C@H](c2ccc(O)c(O)c2)C1O (stereo partly specified)	POLK inh 1.3µM (no result: WRN helicase inh, FEN1 inhibitor, Pol iota inh, Pol beta inh, POLH inh)
Cc1cc(N2CCN(c3ccccc3F)CC2)n2cnnc2n1	none (no result: WRN helicase inh)
C=C1C[C@@]23CC[C@H]4[C@@](C)(CCC[C@@]4(C)C(=O)O)[C@@H]2CC[C@]1(O)C3	none (no result: WRN helicase inh, FEN1 inhibitor, Pol iota inh, Pol beta inh, POLH inh)
N#Cc1sc2nc(-c3ccccc3)cc(-c3ccco3)c2c1N	WRN helicase inh 35µM, FEN1 inhibitor inconclusive, Pol iota inh 0.79µM, Pol beta inh 40µM, POLK inh 50µM, POLH inh 8.9µM
CN(Cc1ccccc1)c1ccc2cc(S(=O)(=O)N3CCCCC3)ccc2n1	none (no result: WRN helicase inh)
O=c1[nH]c(=O)n([C@@H]2O[C@H](CO)[C@@H](O)[C@H]2O)cc1F	none (no result: WRN helicase inh, Pol beta inh, POLH inh)
N#Cc1c(-c2ccco2)c2c([nH]c1=S)CCCC2	WRN helicase inh inconclusive, Pol iota inh 13µM, Pol beta inh 28µM, POLH inh inconclusive
CC1(C)C(=O)Nc2ccccc2N1C(=O)COC(=O)c1cccnc1	Pol iota inh 28µM, POLH inh inconclusive (no result: Pol beta inh)
CCC1Nc2ncnc(N3CCCCC3)c2N(Cc2ccccc2)C1=O (stereo unspecified)	Pol iota inh inconclusive, POLH inh 89µM (no result: Pol beta inh)
Cc1cccc(C(=O)Nc2ccc(C(=O)OCc3cc(=O)n4c(C)csc4n3)cc2)c1	Pol beta inh 12.6µM (no result: WRN helicase inh)
CCOc1ccccc1NC(=O)CSc1nc2cc(OC)c(OC)cc2c2nc(CCn3c(C)nc4ccccc43)nn12	none (no result: WRN helicase inh, POLH inh)

Screening data as filed in PubChem.
